Screening data as filed in PubChem.
Sampled rows, rich in hits. Any-hit rate of the full collection: about 8%.
HCMV inh – inhibitors of human cytomegalovirus; HFF cells, HCMV-luciferase reporter, 72 h; hits give low values; activity change, negative = inhibition, % at 57.5 µM; AID 1259415; 410,000 tested, 4.5% active; in the data active = activity change below about -60%; inconclusive = no clear call, values can overlap the other calls; inactive = above about -39%; also: % is scaled to controls: 0 for no effect and ±100 for the full control effect
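Two compound doses tested in HFFs infected with HCMV-luciferase, MOI 1 PFU/cell, 72 h at 37C. Lysate luminescence read with OneGlo; data normalized against buffer-only and 10uM Salinomycin inhibitor controls.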
HCV inhibitor – inhibitors of hepatitis C virus infection | Huh7.5.1 HCVcc-Cre infection, luciferase reporter, 44 h | Potency, µM (doses to about 41.8 µM), for the others: top-dose activity change, negative = inhibition, most hits filed as inhibitors | 340,000 tested, 3.4% active; active = well fitted inhibition curve with a large enough effect; inconclusive = small, poorly fitted or top-dose-only effect, or another doubt; inactive = no such curve, though single readings can be large or run the other way; also: potency is read from the fitted curve at half-maximal effect; % is scaled to controls: 0 for no effect and ±100 for the full control effect
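Infectious HCV cell culture screen: compound-treated cells (1,000/well, pre-plated 4 h) are infected with HCVcc-Cre at roughly 0.5 moi and grown 44 h. Infection is quantified by luciferase signal after 15 min substrate incubation at room temperature.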
LASV entry inh – Lassa virus entry inhibition | Lassa virus pseudotype entry inhibition, cell reporter | Potency, µM (series often up to 37.9 µM), inactives show top-dose activity change, negative = inhibition, actives largely listed as inhibitors | 300,000 tested, 1.2% active | AID 540256; calls by dose curve; tested in HEK293 cells; also: potency is read from the fitted curve at half-maximal effect; % is scaled to controls: 0 for no effect and ±100 for the full control effect; nearly all actives have a fitted effect of over 50% in size
SARS PLpro yeast – SARS-CoV PLP inhibition in yeast. S. cerevisiae expressing SARS-CoV PLpro, growth rescue. Potency, µM (titrated, usually from 32.9 µM), inactives show top-dose activity, positive = growth rescue, most hits filed as activators. 330,000 tested, 0.19% active. AID 485353; calls by dose curve; also: potency is read from the fitted curve at half-maximal effect; 0% is about no effect; nearly all actives have a fitted effect of over 55% in size
Marburg entry inh – blocks Marburg virus binding to or entry into cells; Marburg virus pseudotyped entry inhibition, cell reporter; Potency, µM (highest dose often 37.8 µM), without a hit: at the top dose activity change, negative = inhibition, hits mostly inhibitors; 300,000 tested, 1.8% active; calls by dose curve; tested in HEK293 cells; also: potency is read from the fitted curve at half-maximal effect; % is scaled to controls: 0 for no effect and ±100 for the full control effect
FMDV antiviral – antivirals against foot and mouth disease virus; FMDV antiviral cell-based qHTS; Potency, µM (series often up to 57.9 µM), without a hit: top-dose activity change, negative = inhibition, usual class: inhibitors; AID 1159524; 410,000 tested, 1.2% active; calls by dose curve; tested in HEK293T cells; also: read-out not given here; potency is read from the fitted curve at half-maximal effect; % is scaled to controls: 0 for no effect and ±100 for the full control effect; nearly all actives have a fitted effect of over 45% in size
* marks the source's active call; other numbers are inactive results; ? = inconclusive; . = not tested or not shown; [ ] = remark or other dose.

SMILES | HCMV inh | HCV inhibitor | LASV entry inh | SARS PLpro yeast | Marburg entry inh | FMDV antiviral
O=C(O)[C@@H]1CSCN1S(=O)(=O)c1cccc2nsnc12 | . | . | . | . | -0.7% | .
Cc1c(C(=O)Nc2ccc(S(=O)(=O)N(C)C3CCN(C)CC3)cc2)oc2c(Cl)cccc12 | -35.2 | 2µM* | ? | . | ? | -29.2%
CC(=NCCc1c[nH]c2ccccc12)c1c(O)n(Cc2ccccc2)c(=O)[nH]c1=O | ? | ? | 11.2µM* | 0.6% | ? | ?
CCOc1ccc(N/C(SCc2cccc([N+](=O)[O-])c2)=C(/C#N)C(N)=O)cc1 | ? | -11.2% | -18.9% | -7.4% | -1.2%[46.1 µM] | ?
COC(=O)c1cccc(NC(=O)c2onc3c2CCCC3)c1 | 138.5 | 2.9% | ? | -24.5% | 9.2µM* | 50.9%
O=S(=O)(c1ccccc1)N1CCC(O)(CSc2ccc(F)cc2)CC1 | -86.1* | 11.2µM* | ? | -0.7% | ? | ?
CNc1ccc2oc(C[C@H]3O[C@]4(CC[C@H]3C)O[C@H]([C@H](C)C(=O)c3ccc[nH]3)[C@H](C)C[C@H]4C)nc2c1C(=O)O | . | . | . | . | 0.708µM* | -11.9%
COc1cccc(-c2cc(C(=O)Nc3c(C)nn(Cc4ccccc4)c3C)no2)c1 | ? | 10µM* | -9.0% | -23.6% | ? | -14.3%
Cc1cccc(CCNC(=O)c2cc3c(s2)-c2c(C)cccc2OC3)c1 | -20.3 | . | . | . | -2.3%[46.1 µM] | ?
COc1ccc(-c2noc(-c3ccccc3C(=O)Nc3cccc(OC)c3)n2)cc1 | -35.6 | ? | -20.3% | 2.1% | ? | -15.2%
CCc1cccc(C)c1NC(=O)CN1C(=O)C2(SCC(=O)N2c2cc(C)cc(C)c2)c2ccccc21 (centres undefined) | -15.2 | . | ? | . | . | 0.0%
COc1ccc(C(CC(=O)Nc2ccc(C(C)=O)cc2)N2Cc3ccccc3C2=O)cc1 (centres undefined) | 60.0 | . | ? | . | . | 0.0%
O=S(=O)(c1cccc(-c2csc(N/N=C/c3ccco3)n2)c1)N1CCOCC1 | ? | ? | . | 0.0% | . | 28.2µM*
CC12CCC(=O)C=C1CCC1C2C(O)CC2(C)C(c3csc(N)n3)CCC12 (centres undefined) | -22.1 | ? | -15.8%[46.1 µM] | . | 8.91µM* | ?
COc1ccc(OC)c(Nc2ncc3c(n2)CCN(Cc2cc(OC)c(OC)c(OC)c2)C3)c1 | -3.3 | . | -5.9%[46.1 µM] | . | . | -23.6%
Cc1ccc2[nH]c(=O)c(CN(Cc3ccco3)C(=O)c3cccs3)cc2c1 | . | 7.9% | . | -4.8% | . | .
O=C(c1ccccc1)c1coc2ccc(O)c(Cl)c12 | 28.4 | . | -9.6%[14.3 µM] | -8.8% | -7.1% | 0.0%
COc1ccccc1N1CCN(c2nc3ccc(C(=O)c4ccccc4)cc3n3c(C)nnc23)CC1 | 0.0 | . | 11.4%[46.1 µM] | . | . | -3.8%
COc1ccc(NC(=O)CCS(=O)(=O)c2ccccc2Cl)cc1S(=O)(=O)Nc1ccc(Cl)cc1 | -21.2 | 12.6µM* | . | 10.4% | . | 28.1%
COc1ccc(CN2CCN(c3ncnc4sc5c(c34)CC(C)CC5)CC2)cc1F (centres undefined) | 14.0 | . | -5.7%[46.1 µM] | . | 4.8%[46.1 µM] | ?
COc1ccc(C2(c3ccc(OC)cc3)NC(=O)N(CC(=O)Nc3ccc(OC(F)F)cc3)C2=O)cc1 | 12.0 | 12.6µM* | ? | 4.4% | ? | ?
Cc1ccc2sc(N(CCCN(C)C)C(=O)c3ccc(S(=O)(=O)N(C)C)cc3)nc2c1C | -26.7 | ? | . | -1.2% | . | -20.0%
CC(Sc1nc2cc([N+](=O)[O-])ccc2n1-c1ccc(F)cc1)C(=O)NCc1ccc2c(c1)OCO2 (centres undefined) | -21.6 | ? | ? | 14.8% | ? | -2.1%
CC(C)Oc1ccc(C(=O)/C(=C\c2cccs2)c2nc3ccccc3o2)cc1 | -72.7* | ? | ? | 1.5% | ? | -26.2%
Cc1cc(C)nc(N/N=C/c2sccc2C)n1 | -80.2* | -25.4% | 0.9% | -2.3% | ? | 62.1%
SMILES | HCMV inh | HCV inhibitor | LASV entry inh | SARS PLpro yeast | Marburg entry inh | FMDV antiviral
CCOCCCNC(=O)C(c1ccccc1)N(Cc1cccs1)C(=O)c1ccc(NC(C)=O)cc1 (centres undefined) | -6.6 | . | -3.6%[46.1 µM] | . | ? | -19.8%
CC1CCCC(C)N1C(=O)c1ccc(S(=O)(=O)NCc2ccco2)cc1 (centres undefined) | -76.1* | 10.8% | 19.7% | 0.1% | 7.5%[46.1 µM] | -12.1%
COc1ccc2nc(C)cc(SCC(=O)N/N=C/c3ccc(O)cc3O)c2c1 | -20.6 | 12.6µM* | ? | ? | ? | ?
CCn1c2ccccc2c2cc(NC(=O)c3cccc(OC)c3)ccc21 | 45.3 | 11.2µM* | ? | -11.7% | ? | 23.5%
COc1cccc(Cn2c(NCc3ccc(C)cc3)nc3c2c(=O)n(C)c(=O)n3C)c1 | 3.8 | . | -5.9%[46.1 µM] | . | 2.8%[46.1 µM] | -21.0%
Cc1cccc(C2CC3(CC(C)(C)NC(=S)N3)Oc3cc(O)ccc32)c1 (centres undefined) | 13.6 | 10µM* | ? | 0.6% | ? | -11.8%
Oc1ccc(N2CCN(c3ncnc4sc(-c5ccccc5)cc34)CC2)cc1 | 100.6 | ? | ? | -0.5% | ? | ?
COC(=O)c1cc(Br)c(=O)n(CCN2CCCC2)c1 | -89.9* | 0.6% | 0.5% | 3.8% | 23.4%[46.1 µM] | 5.8%
CCN(c1ccc(Cl)cc1)S(=O)(=O)c1nnc(NC(=O)C2CCCCC2)s1 | -63.9* | . | 3.9%[46.1 µM] | . | . | -18.3%
CCOC(=O)N/N=C1\C[C@@H](O)[C@@H](O)[C@@H]2[C@@H]3C(=O)N(Cc4ccccc4)C(=O)[C@@H]3CC[C@H]12 | . | . | . | . | 24.9%[14.2 µM] | .
O=C(Cn1cnc2ccccc21)N/N=C/c1ccccc1 | 12.5 | 8.4% | . | -0.4% | . | -15.2%
CC(=O)OC[C@H]1O[C@H](C#Cc2ccccc2Cl)C=C[C@@H]1OC(C)=O | . | . | . | . | -1.2%[14.2 µM] | .
COC[C@H]1O[C@@H](c2c(OC)cc(OC)cc2OC)[C@H](OC)[C@@H](OC)[C@H]1OC | . | . | . | . | -10.3%[14.2 µM] | .
CCS(=O)(=O)N1CCCC(C(=O)NCCOC)C1 (centres undefined) | 14.2 | . | 27.1%[46.1 µM] | . | . | -9.6%
COc1cc(NC(=O)c2cccc3c(-c4cccnc4)coc23)cc(OC)c1OC | -39.3 | . | . | . | . | 12.6µM*
COc1ccc(C2Nc3ccccc3C(=O)N2Cc2ccco2)cc1COc1ccc(NC(C)=O)cc1 (centres undefined) | -61.9* | ? | ? | 8.5% | ? | -18.6%
C=CC1=C(C)/C(=C/c2[nH]c(Cc3[nH]c(/C=C4\NC(=O)C(C)=C4C=C)c(C)c3CCC(=O)O)c(CCC(=O)O)c2C)NC1=O | . | . | . | . | . | 7.9%
Cc1ccc(Cl)cc1N1CCN(C(=O)c2ccccc2SCC(=O)N2CCCC2)CC1 | -13.0 | 11.2µM* | . | 2.0% | . | ?
CCOC(=O)Cc1csc(NC(=O)c2ccc(C)cc2)n1 | -24.5 | 21.5% | . | -0.9% | -3.1%[46.1 µM] | -11.4%
NC(=O)c1cc2ccc(O)cc2oc1=Nc1ccccc1 | -81.9* | 12.6% | ? | -11.2% | -3.1% | 4.1%
COc1ccc(-c2nn(-c3ccccc3)cc2C(=O)O)cc1 | 23.8 | 11.1% | . | 2.5% | . | -1.2%
COc1ccc2oc(C(=O)NCc3cc(OC)c(OC)cc3OC)c(C)c2c1 | -27.0 | 15.8µM* | -21.2% | -4.7% | ? | ?
